Results filed as inconclusive are left out. The source made the active and inactive calls. Calls come from the whole dose curve; as a rule, active = well fitted inhibition curve with a large enough effect; inconclusive = small, poorly fitted or top-dose-only effect; inactive = flat fitted curve, though single readings scatter.
% is set by controls: 0 for no effect and ±100 for the full control effect; potency is the fitted concentration of half-maximal effect.

The assay relates to NIH3T3. Briefly: Cytotoxic Profiling of Annotated Libraries Using Quantitative High-Throughput Screening (AID 1296008). Note: nearly all actives have a fitted effect of over 60% in size. The conditions noted are these: Five cell lines viability, CellTiter-Glo ATP luminescence, 48-72 h; max response: stronger effect = lower value. The essentials:
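Cytotoxicity was measured as CellTiter-Glo ATP luminescence, read after 10 min at room temperature. Compound treatment of the cells lasted 48 or 72 hr at 37 degrees Celsius in a qHTS format.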
(In ATP-based viability assays light output follows the ATP content of the culture.)
`COc1cc(Br)c(S(=O)(=O)Nc2ccc(C(F)(F)F)c(O[C@@H]3CCN(C)C3)c2)cc1OC`: the max response is -2.88% (inactive). As to `NC(=O)Nc1cc(-c2cccc(F)c2)sc1C(=O)NC1CCCNC1` (stereo not given), the Potency is 0.517 µM (active). Consider `CC1(C)CCC2(C(=O)OC3OC(CO)C(O)C(O)C3O)CCC3(C)C(=CCC4C5(C)CCC(O)C(C)(C(=O)O)C5CCC43C)C2C1O` (stereo not given), for which the max response is 0.934% (inactive).

Regarding `Cc1[nH]nc(C(F)(F)F)c1Cc1sc2c(c1C(=O)N1C[C@](C)(O)CO1)c(=O)n(C)c(=O)n2C(C)C`, the Potency was 13 µM (active). On the same count and under the same terms, the same measure for `CC(=O)O[C@H]1C(=O)[C@@]2(C)[C@H]([C@H](OC(=O)c3ccccc3)[C@]3(O)C[C@H](OC(=O)[C@H](O)[C@@H](NC(=O)c4ccccc4)c4ccccc4)C(C)=C1C3(C)C)[C@]1(OC(C)=O)CO[C@@H]1C[C@@H]2O`: 0.031 µM (active). Take `C/C=C/C=C/C=C/C(=O)OC1C=C(C=O)C(O)(C(=O)O)C2(C)CCCC(C)(C)C12` (stereo not given): the max response was 3.49% (inactive). `CCOc1cc(N2CCC(O)CC2)ccc1Nc1ncc2c(n1)N(C1CCCC1)CCC(=O)N2C`: the Potency was 4.11 µM (active). With `C/C=C(\C)C(=O)OCC1OC(OC2OC(COC(=O)/C(C)=C/C)C(OC3OC(CO)C(OC(=O)/C(C)=C/C)C(OC(=O)/C(C)=C/C)C3O)C(O)C2O)C(O)C(O)C1OC1OC(CO)C(OC(=O)/C(C)=C/C)C(OC(=O)/C(C)=C/C)C1O` (stereo not given), the max response is -26.7% (inactive). Turning to `Cc1cc(C)c(Nc2ccnc(Nc3ccc(C#N)cc3)n2)c(C)c1`, the Potency is 13 µM (active). As for `CC1(C)[C@@H](O)CC[C@]2(C)[C@H]3CC=C4[C@@H]5C[C@](C)(C(=O)O)CC[C@]5(C)CC[C@@]4(C)[C@]3(C)CC[C@@H]12`, the max response is 0.034% (inactive).

Values taken from PubChem BioAssay (NCATS).
